From PubChem BioAssay (EPA / NIEHS)
Inconclusive results are not listed. Calls of active or inactive are those of the source. Rule for the calls: active = hit-call score of the fitted dose curve at least 0.9, where 1 is the maximum; inconclusive = response in the unintended direction; inactive = score below 0.9.

tested on: not listed separately; assay: TOX21_p53_BLA_p4_viability: Viability Assessment in the Tox21 HCT-116 p53 Agonism Beta-lactamase Assay, Phase 4 (AID 2283597);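 note: hits lower the luminescence signal meaning cytotoxicity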
Outline: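 Readout: ATP luminescence (CellTiter-Glo), measured 30 min after reagent addition at RT. The reagent followed a 2 h CCF4-AM incubation, and the cells had been exposed to compound for 16 h at 37C.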

Compound	outcome
C1=CCC2CC=CC2C1 (configuration not stated)	inactive
CO/N=C(\C(=O)N[C@@H]1C(=O)N2C(C(=O)O)=C(CSc3nc(C)c(CC(=O)O)s3)CS[C@H]12)c1csc(N)n1	inactive
CCN(CC)CCOc1ccccc1C(=O)CCc1ccccc1	inactive
[Cl-].[Cl-].[NH-]CC[NH-].[Pt+4]	inactive
CCC(C)(C)CC	inactive
CN(C)CCCOc1nn(Cc2ccccc2)c2ccccc12	inactive
CC(C)CCCC(=O)O	inactive
Oc1cc(O)cc(O)c1	inactive
C[Se]CCC(N)C(=O)O (configuration not stated)	inactive
CN(C)CCCSc1ccccc1NC(=O)/C=C/c1ccccc1	inactive
CCCSSC(CCO)=C(C)N(C=O)Cc1cnc(C)nc1N	inactive
N=C(N)c1ccc(C=Cc2ccc(C(=N)N)cc2O)cc1	inactive
O=C(c1ccc(F)cc1)C1CCN(CCn2c(=S)[nH]c3ccccc3c2=O)CC1	inactive

molecular target: Cellular tumor antigen p53 (Homo sapiens) (UniProt P04637); assay: TOX21_p53_BLA_p5_ratio: Tox21 HCT-116 p53 Agonism Beta-lactamase Assay, Ratio, Phase 5 (AID 2283599)
Outline: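 HCT-116 p53-bla cells (4000/well) plated 5 h, dosed with compound (217-fold DMSO dilution) for 16 h at 37 C; CCF4-AM substrate 2 h at room temperature. Activity is the 460/530 nm emission ratio (405 nm excitation), fitted in gain-of-signal direction versus DMSO.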

Chain of Cellular tumor antigen p53 (Homo sapiens) (P04637 whole entry, looked up): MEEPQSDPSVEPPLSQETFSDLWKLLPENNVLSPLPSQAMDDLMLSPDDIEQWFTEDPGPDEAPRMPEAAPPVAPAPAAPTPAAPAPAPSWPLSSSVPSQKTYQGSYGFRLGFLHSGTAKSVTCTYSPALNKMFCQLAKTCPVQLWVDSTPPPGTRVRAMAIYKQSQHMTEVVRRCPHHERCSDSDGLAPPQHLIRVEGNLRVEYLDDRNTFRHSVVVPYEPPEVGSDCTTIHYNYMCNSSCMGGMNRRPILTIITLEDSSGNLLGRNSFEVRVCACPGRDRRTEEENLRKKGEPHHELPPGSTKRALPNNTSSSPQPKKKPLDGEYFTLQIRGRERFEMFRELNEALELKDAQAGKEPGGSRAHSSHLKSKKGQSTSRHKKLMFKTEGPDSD

Compound	outcome
C1=CCC2CC=CC2C1 (configuration not stated)	inactive
CO/N=C(\C(=O)N[C@@H]1C(=O)N2C(C(=O)O)=C(CSc3nc(C)c(CC(=O)O)s3)CS[C@H]12)c1csc(N)n1	inactive
CCCCS(=O)(=O)N[C@@H](Cc1ccc(OCCCCC2CCNCC2)cc1)C(=O)O	inactive
Cc1cccc(C)c1N(CCCc1cccnc1)C(=O)C(C)N (configuration not stated)	inactive
CCCCc1ncc(/C=C(\Cc2cccs2)C(=O)O)n1Cc1ccc(C(=O)O)cc1	inactive
Cc1ccc(NC(N)=O)cc1	inactive
CCCCC/C=C\C/C=C\CCCCCCCC(=O)NC(C)c1ccccc1 (configuration not stated)	inactive
CCOC(=O)C(C)(C)C	inactive
CCC(C)(C)CC	inactive
Oc1cc(O)cc(O)c1	inactive
N=C(N)c1ccc(C=Cc2ccc(C(=N)N)cc2O)cc1	inactive
c1ccc2cnncc2c1	inactive
O=C(c1ccc(F)cc1)C1CCN(CCn2c(=S)[nH]c3ccccc3c2=O)CC1	inactive

tested on: not listed separately; assay: TOX21_p53_BLA_p5_viability: Viability Assessment in the Tox21 HCT-116 p53 Agonism Beta-lactamase Assay, Phase 5 (AID 2283600)
Outline: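 Workflow: seed 4000 cells per well, wait 5 h, add compounds (DMSO, 217-fold dilution), incubate 16 h, load CCF4-AM 2 h, add CellTiter-Glo, read luminescence after 30 min.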

Compound	outcome
C1=CCC2CC=CC2C1 (configuration not stated)	inactive
CO/N=C(\C(=O)N[C@@H]1C(=O)N2C(C(=O)O)=C(CSc3nc(C)c(CC(=O)O)s3)CS[C@H]12)c1csc(N)n1	inactive
Cn1c(N)nc2nc[nH]c2c1=O	inactive
CCCCC(CC)COC(=O)CC#N (configuration not stated)	inactive
CCC(=O)c1cccc(Cl)c1	inactive
Nc1ncnc2c1ncn2CCOCP(=O)(O)O	inactive
CN1CCCC(CC2c3ccccc3Sc3ccccc32)C1 (configuration not stated)	inactive
OC1CCCc2ccccc21 (configuration not stated)	inactive
CCOC(=O)C(C)(C)C	inactive
Oc1cc(O)cc(O)c1	inactive
CCCCOCCOC(=O)CCCCCCCCC(=O)OCCOCCCC	inactive
CCNS(=O)(=O)c1ccc(C)cc1	inactive
N=C(N)c1ccc(C=Cc2ccc(C(=N)N)cc2O)cc1	inactive
CCCCCCCCCCCCCC=O	inactive
CCOC(=O)Nc1ccc2c(c1)N(C(=O)CN(C)C)c1ccccc1CC2	inactive
O=C(c1ccc(F)cc1)C1CCN(CCn2c(=S)[nH]c3ccccc3c2=O)CC1	inactive
